NALP1 yeast inh: NALP1 inhibition; S. cerevisiae NALP1/ASC/caspase-1 growth, X-gal OD620, 72 h; inhibition, % at 10 µM; hit rate 0.61% among 280,000; in the data active means inhibition mostly above about 24%, no sharp cut-off; inactive means mostly below about 32%
NALP3 yeast inh: NALP3 inhibition in yeast | inhibition, % at 10 µM | AID 2825 | hit rate 0.39% among 330,000 | Yeast reconstituted NLRP3/ASC/caspase-1, beta-gal luminescence, 24 h;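 active means inhibition of 50% or more; inactive means inhibition below 50%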;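 further: plate controls were induced DMSO wells for no effect and uninduced yeast grown without galactose for full effect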
TIM10 inh: growth inhibitors of TIM10 yeast strain; S. cerevisiae TIM10 strain growth, BacTiter-Glo luminescence, 24 h; inhibition, % at 10 µM; hit rate 1.4% among 330,000; AID 463195;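 active means inhibition of 40% or more at the single tested concentration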;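 further: wild-type TIM10 isogenic control strain grown at permissive 25 °C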
PfHsp90 set2: inhibits growth of yeast expressing Plasmodium falciparum Hsp90; hit rate 0.32% among 310,000; inhibition, % at 9.4 µM; S. cerevisiae expressing PfHsp90, BacTiter-Glo ATP, 48 h; yeast lacking PDR1 and PDR3 efflux regulators;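 active means every replicate shows inhibition above about 80%, whatever the replicate mean, limit read from the data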;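 further: 0% = DMSO neutral controls and 100% = 20 µM radicicol positive controls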
tim23-1 inh: tim23-1 yeast growth inhibition; inhibition, % at 20 µM; S. cerevisiae tim23-1 growth, BacTiter-Glo luminescence, 24 h; hit rate 1.3% among 330,000;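 active means growth inhibition of the mutant yeast at or above 50%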;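 further: temperature-sensitive mutant grown at 25 °C; plate controls were DMSO-treated mutant yeast for no effect and medium wells lacking yeast for full effect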
tim10-1 inh: inhibits growth of tim10-1 mutant yeast; AID 463190; hit rate 2.2% among 330,000; inhibition, % at 20 µM; S. cerevisiae tim10-1 ts strain growth, BacTiter-Glo, 24 h;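 active means inhibition of at least 40%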;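 further: mutant grown at 25 °C; 0% = DMSO wells with yeast and 100% = wells holding no yeast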
tim10-1 conf: confirmation of tim10-1 mutant yeast growth inhibitors; shares compounds with tim10-1 inh; S. cerevisiae tim10-1 ts strain growth, BacTiter-Glo, 24 h; inhibition, % at 20 µM; hit rate 56% among 7,400; AID 463213;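 active means inhibition of yeast growth at or above a set limit in either of two repeat tests at 20 µM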;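 further: tim10-1 mutant grown at permissive 25 °C to find synthetic lethal compounds; 0% = DMSO yeast wells and 100% = medium wells without yeast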
* = called active by the depositor; · = no result shown. The list is not random: actives were taken first. Their share in the collection is about 4.2%.

SMILES	NALP1 yeast inh	NALP3 yeast inh	TIM10 inh	PfHsp90 set2	tim23-1 inh	tim10-1 inh	tim10-1 conf
CCOC(=O)C1CCN(S(=O)(=O)c2ccc(Cl)cc2OC)CC1	11.0	17.5	8.5	4.1	16.5	17.3	·
CCn1cc(CN2CCCC(C(=O)Nc3ccc(-c4cscn4)cc3)C2)cn1 (stereo not given)	17.3	11.8	-22.5	6.0	-46.8	-22.2	·
CCCCNC(=S)N=Nc1c(O)[nH]c2ccccc12	0.3	3.0	31.6	-5.1	43.6	46.5*	41.4*
Fc1ccc(-c2ccnc3nc(N4CCN(c5ccccc5)CC4)nn23)cc1	-10.0	3.6	23.4	-0.7	41.5	32.6	·
Brc1ccc(-c2nn3c(Cc4ccccc4)nnc3s2)o1	-3.4	23.1	23.0	-6.3	20.3	41.5*	10.9
O=C(CCl)Nc1cccc(S(=O)(=O)N2CCCCCC2)c1	29.3	-6.7	19.9	11.2	48.1	40.7*	33.6*
COc1cc(C)c(C)cc1S(=O)(=O)N1CCCCC1c1cccnc1 (stereo not given)	3.2	9.8	11.5	12.1	29.9	41.0*	27.4
Cc1ccc2oc(=O)c3cc(C(=O)N4CCN(C(=O)c5ccco5)CC4)sc3c2c1	10.7	7.2	17.7	·	20.7	26.3	·
CCC(=O)c1ccc(OCC(=O)OCC(=O)N2CCCc3ccccc32)cc1	·	6.3	13.1	18.7	47.8	42.9*	28.0
COc1cc(CNc2cccc3[nH]c(C(F)(F)F)nc23)cc(OC)c1	35.9	13.6	14.7	-20.4	38.6	42.1*	19.1
COc1ccc(C(=O)Oc2ccc3c(c2)OCO3)cc1OC	-13.2	16.1	11.2	25.1	17.5	41.9*	29.6
O=C(CCN1CCCCC1=O)NC1CCCc2c1cnn2-c1ccccc1F (stereo not given)	-13.6	-2.8	-8.5	41.2	-12.0	4.9	·
Cc1c(C(=O)Nc2ccccc2-c2ccccc2)cccc1[N+](=O)[O-]	19.4	-0.1	32.8	5.6	44.9	41.9*	29.1
CCOc1ccc(N2C(=O)CC(Sc3nc4ccc(OCC)cc4s3)C2=O)cc1 (stereo not given)	·	18.8	-7.2	5.9	-20.4	-4.9	·
COc1cc2c(cc1NC(=O)COc1ccccc1OC)oc1ccccc12	18.0	1.8	-10.2	2.0	-8.2	18.6	·
Cc1noc(C)c1C(=O)OC(C)C(=O)N(C)c1ccccc1 (stereo not given)	·	17.3	-7.1	5.5	13.6	4.0	·
Cc1oc2c(C)c3oc(=O)c4c(c3cc2c1C)CCCC4	-4.4	10.4	26.7	-17.1	36.3	54.4*	54.5*
CN(C)c1ccc(C(=S)N2CCN(S(=O)(=O)c3ccccc3)CC2)cc1	10.2	-4.3	19.2	-17.3	20.9	40.3*	20.2
COc1ccc(N2CCN(c3oc(Cc4ccccc4)nc3C#N)CC2)cc1	8.4	15.0	12.2	·	36.8	40.3*	25.5
Cc1ccc(S(=O)(=O)N2CCCCC2)cc1NC(=O)C1CCC1	·	9.6	4.7	-12.4	3.3	12.1	·
Cc1nn2c(N3CCN(C(=O)c4ccco4)CC3)cc(C(C)(C)C)nc2c1-c1ccccc1	-0.1	26.0	22.3	·	43.7	49.5*	25.8
Cc1cc(OCC(=O)Nc2nnc(C3CC3)s2)ccc1[N+](=O)[O-]	-1.6	15.5	-14.9	3.2	-8.4	8.8	·
Cc1ccc(OCCn2cnc3cc([N+](=O)[O-])ccc3c2=O)cc1	7.5	22.5	25.9	39.5	18.2	45.9*	22.1
O=C(Nc1ccccn1)c1csc2c1CCCC2	5.4	19.6	20.6	8.4	14.4	43.7*	16.6
COc1ccc(/C=C/C(=O)OCC(=O)NC(C)CCc2ccccc2)cc1 (stereo not given)	·	33.5	-4.6	-8.5	8.9	0.1	·
SMILES	NALP1 yeast inh	NALP3 yeast inh	TIM10 inh	PfHsp90 set2	tim23-1 inh	tim10-1 inh	tim10-1 conf
Cc1csc(C(=O)O)c1NC(=O)c1ccc(F)cc1	-4.6	5.6	0.9	-0.3	-4.0	3.0	·
Cc1ccc(-n2cc(-c3ccc([N+](=O)[O-])cc3)[nH]c2=S)c(C)c1	-15.5	4.1	39.7	7.7	44.4	46.2*	35.3*
O=C(Nc1ccc(-c2nc3ccc(NC(=O)c4cccs4)cc3[nH]2)cc1)c1cccs1	38.4	-1.1	-25.6	-16.6	-18.2	-32.4	·
O=C(CN1CCN(S(=O)(=O)c2ccc(Cl)cc2)CC1)Nc1ccc2c(c1)OCO2	7.9	10.0	-6.1	-19.1	31.9	33.7	·
Cc1ccc(CC(=O)Nc2nc3ccccc3s2)cc1	15.3	22.9	17.6	-45.5	28.5	44.0*	26.1
O=C(c1ccco1)N1CCN(c2ncnc3scc(-c4ccc(F)cc4)c23)CC1	4.8	-1.5	31.9	1.2	18.6	49.3*	36.5*
Clc1ccccc1-c1nnc2sc(-c3ccc(Br)o3)nn12	-2.2	8.3	24.9	-11.9	37.3	40.2*	29.8*
O=C(NCCO)c1cc2c([nH]c3ccccc32)c(-c2ccc(F)cc2)n1	1.7	6.7	29.0	-9.7	34.2	28.7	·
N/C(=N\OC(=O)CCCOc1ccc(Cl)cc1Cl)c1ccccn1	-11.0	23.1	39.5	-13.5	21.0	59.1*	39.0*
COc1ccc(CC(=O)N(Cc2ccccc2)C(C)C)cc1	2.1	26.3	-3.3	-2.2	13.0	3.0	·
Clc1ccc(OCCCN2CCc3ccccc3C2)c(Br)c1	2.9	37.1	-15.4	0.1	2.8	-36.6	·
CCCCOc1ccc(C(=O)NCC2(c3ccccc3)CCOCC2)cc1	8.6	15.0	19.6	·	41.1	30.9	·
N#Cc1cnc(NCc2ccc(Cl)cc2Cl)nc1	10.6	25.6	20.5	-7.4	7.2	-13.1	·
Cc1nn(Cc2ccccc2)c(C)c1C(=O)OCC(=O)c1cc(C)n(C2CC2)c1C	12.5	5.9	31.9	-15.6	43.6	39.5	·
CCOC(=O)C(=O)C1=C(N2CCOCC2)/C(=C\c2cccc([N+](=O)[O-])c2)CC1	14.2	-0.6	21.7	24.8	47.2	40.9*	25.3
Cc1ccsc1C(=O)N1CCCC(CO)(Cc2ccccc2)C1 (stereo not given)	7.0	-2.1	14.3	1.7	22.4	20.4	·
O=C(CCN1C(=O)C2CC=CCC2C1=O)Nc1cc(C(F)(F)F)ccc1N1CCCC1 (stereo not given)	·	30.6	8.0	-18.5	27.4	16.7	·
O=C(/C=C/c1ccccc1)Nc1cccc(S(=O)(=O)Nc2ccccc2F)c1	19.1	7.0	6.4	-4.8	0.4	20.0	·
Cn1nc(C(F)(F)F)c(C(=O)Nc2ccc(F)cc2F)c1Sc1cccc(Cl)c1	17.6	-9.3	16.9	-0.9	26.9	44.3*	34.3*
C[C@H]1CC[C@@]2(O[C@@H](CCO)C[C@H](O)[C@H]2O)O1	·	3.1	-6.3	-0.5	23.2	-1.4	·
Cc1nc2ccc(NS(=O)(=O)c3ccc(C)c(C)c3)cc2s1	-1.9	29.9	27.7	-21.2	33.1	42.2*	11.6
CCCn1nc(NC(=O)c2cccs2)c2cc3ccc(C)cc3nc21	-2.9	21.0	-3.2	5.2	-2.4	-4.2	·

Screening results as filed in PubChem.
